# Bioassay records: PubChem, National Center for Advancing Translational Sciences (NCATS)
# HT1080 IDH1KD tx – qHTS for induction of synthetic lethality in tumor cells producing 2HG: qHTS for the HT-1080-IDH1KD cell line; HT-1080 IDH1 knockdown viability, ATP luminescence, 48 h; Potency, µM (top dose mostly 46.1 µM), for the others: at the top dose activity, negative = toxicity, most hits filed as cytotoxic; 360,000 compounds, 2% hits; AID 686971, 2013;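 further: 0% = DMSO wells and -100% = cell-free medium wells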
#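 Assay cells: HT-1080 with IDH1 knockdown, 750 per well, RPMI/5% FBS. Exposure: 48 h at 37 °C following 2 h pre-incubation. Read: CellTiter-Glo luminescence; fitted concentration-response, curve class assigned.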
# TDP1 cell CPT – qHTS for Inhibitors of human tyrosyl-DNA phosphodiesterase 1 (TDP1): qHTS in cells in presence of CPT; chicken DT40 Tdp1-/-;hTDP1 cells + 20 nM CPT, ATP luminescence, 48 h; Potency, µM (titrated, usually from 46.2 µM), for inactives: at the top dose activity change, negative = growth inhibition, actives largely listed as inhibitors; 420,000 compounds, 12% hits; further: nearly all actives have a fitted effect of over 55% in size
#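 Chicken DT40 Tdp1-/- cells stably complemented with human TDP1 were seeded at 400 cells/well in medium containing 20 nM camptothecin, exposed to pin-transferred compounds, and grown at 37 °C for at least 48 hr. Viability was read as ATP luminescence.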
# KB-V1 cytotox – qHTS assay for MDR1-selective chemotherapeutics: Primary screen using the drug-selected MDR subline cells KB-V1 | KB-V1 MDR cells viability, CellTiter-Glo, 72 h | Potency, µM (series often up to 46.1 µM), actives largely listed as cytotoxic | 400,000 compounds, 3.4% hits | AID 1347076, 2019; further: nearly all actives have a fitted effect of over 60% in size
#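 Drug-selected KB-V1 cells, grown in DMEM lacking phenol red with 10% FBS, receive compound titrations; after three days at 37 degrees C, surviving cell ATP is quantified by CellTiter-Glo luminescence and responses normalized and curve-fitted.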
# HT1080NT lethal – qHTS for induction of synthetic lethality in tumor cells producing 2HG: qHTS for the HT-1080-NT fibrosarcoma cell line; Potency, µM (doses to about 46.1 µM), inactives show top-dose activity, negative = less viability, actives largely listed as cytotoxic; HT-1080-NT fibrosarcoma viability, CellTiter-Glo ATP luminescence, 48 h; 360,000 compounds, 1.6% hits;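 further: NT is the 2HG producing partner of a matched IDH1 knockdown line; 0% = DMSO-treated cells and -100% = media-only wells without cells; nearly all actives have a fitted effect of over 55% in size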
#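 Read-out is CellTiter-Glo luminescence after 10 minutes at room temperature, following 48 hours' compound treatment of HT-1080-NT cells (750 cells/well, RPMI, 5% FBS, 37 degrees C).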
# KB-3-1 tox – qHTS assay for MDR1-selective chemotherapeutics: Primary screen using the parental adenocarcinoma cell KB-3-1 | KB-3-1 viability, CellTiter-Glo ATP luminescence, 72 h | Potency, µM (titrated, usually from 46.1 µM), usual class: cytotoxic | 400,000 compounds, 1.4% hits | AID 1347075, 2019; further: nearly all actives have a fitted effect of over 60% in size
#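 Multi-concentration cytotoxicity screen in KB-3-1 cells grown in DMEM lacking phenol red with 10% FBS. After 72 h at 37 °C with compound, ATP-dependent luminescence was recorded.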
# DT40 TDP1 no CPT – qHTS for Inhibitors of human tyrosyl-DNA phosphodiesterase 1 (TDP1): qHTS in cells in absence of CPT. 420,000 compounds, 15% hits. DT40 Tdp1-/- hTDP1 cells, no CPT, ATP luminescence, 48 h. Potency, µM (top dose mostly 46.2 µM), without a hit: top-dose activity change, negative = growth inhibition, actives largely listed as inhibitors; further: nearly all actives have a fitted effect of over 55% in size
#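 No-CPT arm: Tdp1-/-;hTDP1 DT40 cells (400/well) plus compounds, incubated ≥48 hr at 37 °C. Readout CellTiter-Glo luminescence.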
# The depositor's hits bear a star; i = inactive; ? = inconclusive; / = not tested or not shown; ! = a repeat was not active; [ ] = remark or other dose. In the library only some 19% were active in any assay of this set; here they are far more common. The call rests on the fitted dose curve; in most records, active means well fitted curve in the direction sought with a large enough effect; inconclusive means small, poorly fitted or top-dose-only effect, or another doubt; inactive means no such curve, though single readings can be large; an effect the other way counts as inactive or inconclusive. Unless noted, on the % scale 0 is the no-effect control and ±100 the full control effect; potency means the concentration at half of the fitted maximal effect.
SMILES,HT1080 IDH1KD tx,TDP1 cell CPT,KB-V1 cytotox,HT1080NT lethal,KB-3-1 tox,DT40 TDP1 no CPT
CCN(CC)P(c1n(C)cc[n+]1C)N(CC)CC,1.1%,?,i,0.1%,i,23.1µM*
O=C(Cn1c(=O)c(C(F)(F)F)nc2ccccc21)N1CCC2(CC1)OCCO2,-0.5%,-5.1%,i,11.3%,i,0.0%
COc1ccc(C(c2nnnn2-c2ccc3c(c2)OCCO3)N2CCC(n3c(=O)[nH]c4ccccc43)CC2)cc1 (stereo not given),14.6µM*,?,?,18.4µM*,?,16.4µM*
O=C1NCN(c2ccccc2)C12CCN(CCCOc1ccc(F)cc1)CC2,/,?,/,/,/,23.1µM*
Cc1nc2cc(C(F)(F)F)ccc2n1C1CCN(Cc2nnnn2CCc2ccccc2)CC1,?,18.4µM*,?,18.4µM*,?,13µM*
CC1C(c2cccs2)=[N+]([O-])C(C)(C(=O)c2cccs2)N1O (stereo not given),2.6%,3.8%,i,0.0%,i,-23.3%
Cc1ccc(C(=O)c2cn(CC(=O)Nc3ccc(C(C)C)cc3)c3nc(C)ccc3c2=O)cc1,/,6.51µM*,i,/,i,6.51µM*
COc1cc2c(c(OC)c1OC)-c1ccc(OC)c(=O)cc1[C@@H](NC(C)=O)CC2,?,0.0164µM*,7.31µM*,?,0.0731µM*,0.188µM*!
CCOC(=O)[C@]12Cc3ccccc3[C@H]1N(C)C(=O)c1cc(OC)ccc12,?,23.1µM*,7.31µM*,?,9.2µM*,14.6µM*
CCN(CC)C(=O)c1ccc(NC(=O)Cn2nc(-c3ccc(C)cc3)c3ccccc3c2=O)cc1,/,3.4%,i,/,?,-19.6%
COC(=O)C1=C(c2ccccc2OCc2ccccc2)C[C@@H]2CC[C@H]1N2C(=O)NCCOc1ccc(OC)cc1,-6.0%,?,i,-3.9%,i,?
CN(C)C/C=C(/c1ccc(Br)cc1)c1cccnc1,-24.9%,29.9µM*!,i,-18.1%,i,11.9µM*
COc1cc2c(cc1OC)C13CCN4CC5CCOC6CC(=O)N2C1C6C5CC43 (stereo not given),3.2%,8.0%,i,3.2%,i,10.1%
CCc1nc2ccc(Br)cc2c(=O)n1-c1ccccc1C(F)(F)F,-0.4%,-19.3%,i,2.3%,i,-18.8%
CC12CCC(=O)C=C1C=CC1C2CCC2(C)C(O)CCC12 (stereo not given),-19.7%,5.8%,2.06µM*,-4.4%,8.2µM*,-26.7%
CCCN(CCC)c1c([N+](=O)[O-])cc(C(F)(F)F)cc1[N+](=O)[O-],/,-6.2%,/,/,/,-0.4%
Cc1cccc(NC(=O)Cn2cc(C(=O)c3ccccc3)c3ccccc32)c1C,/,?,i,/,i,?
COc1cccc(N2CCN(Cc3cccc(Cl)c3)CC2)c1,1.2%,-2.5%,i,3.5%,i,-11.5%
COC(=O)C1=C(c2ccc(F)cc2OCc2ccccc2)C[C@@H]2CC[C@H]1N2C(=O)NC1CCCCC1,-20.4%,?,?,0.0%,?,?
O=C(Nc1ccc(Cl)cc1)Nc1nccs1,7.31µM*,4.11µM*,2.59µM*,7.31µM*,4.61µM*,2.91µM*
